Drawing on PubChem BioAssay (EPA / NIEHS), this text covers outcome and AC50 for 3 compounds.

Calls of active or inactive are those of the source. The calls were made as follows: active = hit-call score of the fitted dose curve at least 0.9, where 1 is the maximum; inactive = score below 0.9.

Read-out in assay [1]: Transforming growth factor beta 1 (TGFb1), TGFB1 (gene 7040)
Kind of assay: BSK_KF3CT_TGFb1: BioMAP Diversity Plus: KF3CT Assay for Transforming growth factor beta 1 (TGFb1) Biomarker Activity (AID 2283072). Conditions: primary human keratinocytes with fibroblasts; actives raise or lower the signal. The essentials:
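ELISA quantifies TGF-b1 at 24 h post-dose in a primary human skin co-culture of keratinocytes and fibroblasts, with gain or loss judged against DMSO. Parallel SRB total-protein staining flags overt cytotoxicity.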

Read-out in assay [2]: C-C motif chemokine 2 (Homo sapiens) (UniProt P13500)
Kind of assay: BSK_KF3CT_MCP1: BioMAP Diversity Plus: KF3CT Assay for Monocyte Chemoattractant Protein 1 (MCP1/CCL2) Biomarker Activity (AID 2283073). As to conditions: primary human keratinocytes with fibroblasts; actives raise or lower the signal. The essentials:
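Human keratinocyte plus foreskin fibroblast primary co-culture exposed to chemical for 24 h. MCP-1 levels measured by ELISA. Bidirectional curve fitting relative to DMSO negative control as baseline.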

Read-out in assay [3]: Matrix Metallopeptidase 9 (MMP9), MMP9 (gene 4318)
Kind of assay: BSK_KF3CT_MMP9: BioMAP Diversity Plus: KF3CT Assay for Matrix Metallopeptidase 9 (MMP9) Biomarker Activity (AID 2283074). As to conditions: primary human keratinocytes with fibroblasts; actives raise or lower the signal. The essentials: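 ELISA read-out of MMP-9 at 24 h post-dosing in a co-culture of human skin keratinocytes and foreskin fibroblasts. Gain or loss of signal was fitted in both directions against DMSO.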

Read-out in assay [4]: urokinase plasminogen activator (uPA), PLAU (gene 5328)
Kind of assay: BSK_KF3CT_uPA: BioMAP Diversity Plus: KF3CT Assay for urokinase plasminogen activator (uPA) Biomarker Activity (AID 2283075). As to conditions: primary human keratinocytes with fibroblasts; actives raise or lower the signal. The method in brief: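 Skin co-culture (keratinocytes + foreskin fibroblasts), human primary; 24 h post-dose; uPA by ELISA; gain/loss fit vs DMSO baseline.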

Read-out in assay [5]: CD40, CD40 (gene 958)
Kind of assay: BSK_LPS_CD40: BioMAP Diversity Plus: LPS Assay for CD40 Biomarker Activity (AID 2283076). Conditions: primary human HUVEC with PBMC; actives raise or lower the signal. The method in brief:
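Primary human umbilical vein endothelial cells co-cultured with peripheral blood mononuclear cells, LPS-stimulated, were dosed with chemical and read 24 h later. CD40 levels were measured by ELISA and fitted bidirectionally against DMSO as negative control and baseline.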

Read-out in assay [6]: E-selectin (Homo sapiens) (UniProt P16581)
Kind of assay: BSK_LPS_Eselectin: BioMAP Diversity Plus: LPS Assay for Eselectin Biomarker Activity (AID 2283077). Conditions: primary human HUVEC with PBMC; actives raise or lower the signal. The method in brief: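 Human umbilical vein endothelial cells co-cultured with peripheral blood mononuclear cells under LPS stimulation; E-selectin measured by ELISA 24 h after chemical dosing. Activity fitted bidirectionally against DMSO as negative control and baseline.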

Read-out in assay [7]: Interleukin-8 (IL8), CXCL8 (gene 3576)
Kind of assay: BSK_LPS_IL8: BioMAP Diversity Plus: LPS Assay for Interleukin-8 (IL8) Biomarker Activity (AID 2283078). Conditions: primary human HUVEC with PBMC; actives raise or lower the signal. The essentials:
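Human umbilical vein endothelial cells co-cultured with PBMC were stimulated with LPS; IL-8 levels were measured by ELISA 24 h after chemical dosing. Activity was fitted bidirectionally against DMSO as negative control and baseline.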

Assay [8] can be described thus: BSK_LPS_SRB: Viability Assessment in the BioMAP Diversity Plus: LPS Assay (AID 2283079).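 Also: total protein by sulforhodamine B absorbance as a cytotoxicity measure; measured one day after compound addition.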 Conditions: primary human HUVEC with PBMC. The essentials: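 Human umbilical vein endothelial cells co-cultured with PBMC (LPS system) were dosed for 24 h. Total protein was stained with 0.1% sulforhodamine B after 10% TCA fixation, read at 560 nm, and fitted bidirectionally against DMSO baseline.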

Read-out in assay [9]: Interleukin-1 alpha (IL1a), IL1A (gene 3552)
Kind of assay: BSK_LPS_IL1a: BioMAP Diversity Plus: LPS Assay for Interleukin-1 alpha (IL1a) Biomarker Activity (AID 2283080). Conditions: primary human HUVEC with PBMC; actives raise or lower the signal. The method in brief: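 Human umbilical vein endothelial cells co-cultured with peripheral blood mononuclear cells were LPS-stimulated and exposed to test chemicals for 24 h. IL-1 alpha was quantified by ELISA, with bidirectional curve fitting against DMSO as the negative control and baseline.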

Read-out in assay [10]: Monocyte Chemoattractant Protein-1 (MCP1), CCL2 (gene 6347)
Kind of assay: BSK_LPS_MCP1: BioMAP Diversity Plus: LPS Assay for Monocyte Chemoattractant Protein-1 (MCP1) Biomarker Activity (AID 2283081). Conditions: primary human HUVEC with PBMC; actives raise or lower the signal. The method in brief: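 HUVEC plus PBMC co-culture (human primary cells, LPS system) exposed to test chemical for 24 h; MCP-1 measured by ELISA. Bidirectional curve fitting against DMSO baseline; parallel SRB total-protein staining flags overt cytotoxicity.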

Assay [11] can be described thus: BSK_LPS_PGE2: BioMAP Diversity Plus: LPS Assay for Prostaglandin E2 (PGE2) Biomarker Activity (AID 2283082). Conditions: primary human HUVEC with PBMC; actives raise or lower the signal. The method in brief: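 PGE2 release measured by ELISA in an LPS-activated co-culture of human umbilical vein endothelial cells and peripheral blood mononuclear cells, read at 24 h post-dosing. DMSO served as baseline for bidirectional curve fitting.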

Read-out in assay [12]: Macrophage colony-stimulating factor (MCSF), CSF1 (gene 1435)
Kind of assay: BSK_LPS_MCSF: BioMAP Diversity Plus: LPS Assay for Macrophage colony-stimulating factor (MCSF) Biomarker Activity (AID 2283083). As to conditions: primary human HUVEC with PBMC; actives raise or lower the signal. The essentials:
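Human umbilical vein endothelial cells co-cultured with peripheral blood mononuclear cells were exposed to compound for 24 h. M-CSF levels were measured by ELISA, and bidirectional curve fitting used DMSO as the negative control and baseline.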

Read-out in assay [13]: Tissue Factor, F3 (gene 2152)
Kind of assay: BSK_LPS_TissueFactor: BioMAP Diversity Plus: LPS Assay for Tissue Factor Biomarker Activity (AID 2283084). Conditions: primary human HUVEC with PBMC; actives raise or lower the signal. The method in brief:
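Human umbilical vein endothelial cells co-cultured with peripheral blood mononuclear cells were dosed and stimulated with LPS. Cell-surface CD142 was quantified by ELISA at 24 h. Activity was fitted bidirectionally against DMSO baseline.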

Read-out in assay [14]: Tumor necrosis factor (Homo sapiens) (UniProt P01375)
Kind of assay: BSK_LPS_TNFa: BioMAP Diversity Plus: LPS Assay for Tumour Necrosis Factor alpha (TNFa) Biomarker Activity (AID 2283085). As to conditions: primary human HUVEC with PBMC; actives raise or lower the signal. The essentials:
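TNFa was quantified by ELISA in LPS-activated co-cultures of human endothelial cells and PBMC, 24 h post-dosing. Both increases and decreases versus DMSO were fitted.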

Read-out in assay [15]: Vascular cell adhesion molecule 1 (VCAM1), VCAM1 (gene 7412)
Kind of assay: BSK_LPS_VCAM1: BioMAP Diversity Plus: LPS Assay for Vascular cell adhesion molecule 1 (VCAM1) Biomarker Activity (AID 2283086). Conditions: primary human HUVEC with PBMC; actives raise or lower the signal. The method in brief:
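VCAM-1 quantified by ELISA in an LPS-activated co-culture of human endothelial cells and peripheral blood mononuclear cells, read 24 h post-treatment. Fitted in both directions versus DMSO; parallel SRB staining flags overt cytotoxicity.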

Read-out in assay [16]: CD40, CD40 (gene 958)
Kind of assay: BSK_SAg_CD40: BioMAP Diversity Plus: SAg Assay for CD40 Biomarker Activity (AID 2283088). As to conditions: primary human HUVEC with PBMC; actives raise or lower the signal. The essentials:
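Human umbilical vein endothelial cells co-cultured with PBMC; CD40 levels measured by ELISA with fluorescence read-out 24 h after chemical dosing. Gain or loss of signal fitted bidirectionally against DMSO baseline.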

Read-out in assay [17]: Monocyte Chemoattractant Protein-1 (MCP1), CCL2 (gene 6347)
Kind of assay: BSK_SAg_MCP1: BioMAP Diversity Plus: SAg Assay for Monocyte Chemoattractant Protein-1 (MCP1) Biomarker Activity (AID 2283090). As to conditions: primary human HUVEC with PBMC; actives raise or lower the signal. The method in brief:
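Values derive from bidirectional fitting of ELISA-measured MCP1 against DMSO controls. Readings were taken 24 h after dosing human vascular endothelial cells co-cultured with peripheral blood mononuclear cells under superantigen stimulation.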

Read-out in assay [18]: E-selectin (Homo sapiens) (UniProt P16581)
Kind of assay: BSK_SAg_Eselectin: BioMAP Diversity Plus: SAg Assay for Eselectin Biomarker Activity (AID 2283091). Conditions: primary human HUVEC with PBMC; actives raise or lower the signal. The method in brief:
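HUVEC co-cultured with PBMC, compound dosed then read at 24 h; E-selectin measured by ELISA. Activity fitted bidirectionally against DMSO as negative control and baseline.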

Read-out in another assay: CD38, CD38 (gene 952)
Kind of assay: BSK_SAg_CD38: BioMAP Diversity Plus: SAg Assay for CD38 Biomarker Activity (AID 2283087). Conditions: primary human HUVEC with PBMC; actives raise or lower the signal. The method in brief: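 CD38 quantified by ELISA (fluorescence) in a superantigen-activated endothelial cell–PBMC co-culture at 24 h post-dose. Activity fitted in both directions relative to DMSO; parallel SRB and Alamar Blue cytotoxicity read-outs.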

Read-out in another assay: CD69, CD69 (gene 969)
Kind of assay: BSK_SAg_CD69: BioMAP Diversity Plus: SAg Assay for CD69 Biomarker Activity (AID 2283089). Conditions: primary human HUVEC with PBMC; actives raise or lower the signal. The method in brief:
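Primary human vascular co-culture (umbilical vein endothelium with peripheral blood mononuclear cells) exposed to test chemical for 24 h. CD69 levels quantified by fluorescence ELISA; DMSO served as negative control for bidirectional fitting.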

Sequence of E-selectin (Homo sapiens) (P16581 whole entry, looked up): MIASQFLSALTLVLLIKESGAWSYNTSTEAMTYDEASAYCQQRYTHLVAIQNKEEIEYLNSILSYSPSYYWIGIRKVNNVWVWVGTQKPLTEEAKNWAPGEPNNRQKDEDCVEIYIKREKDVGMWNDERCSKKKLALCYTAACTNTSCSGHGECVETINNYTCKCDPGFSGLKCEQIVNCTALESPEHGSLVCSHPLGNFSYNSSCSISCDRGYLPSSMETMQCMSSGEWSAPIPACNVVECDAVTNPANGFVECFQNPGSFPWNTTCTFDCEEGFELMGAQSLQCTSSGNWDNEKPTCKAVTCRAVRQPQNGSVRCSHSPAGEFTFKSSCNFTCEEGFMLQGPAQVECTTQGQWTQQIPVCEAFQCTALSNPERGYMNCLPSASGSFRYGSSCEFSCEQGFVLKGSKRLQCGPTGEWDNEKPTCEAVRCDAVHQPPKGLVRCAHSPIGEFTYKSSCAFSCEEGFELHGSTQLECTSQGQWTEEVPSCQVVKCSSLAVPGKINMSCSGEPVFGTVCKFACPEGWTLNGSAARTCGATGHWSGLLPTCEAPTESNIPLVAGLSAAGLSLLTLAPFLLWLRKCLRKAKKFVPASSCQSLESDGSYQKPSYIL
Sequence of Tumor necrosis factor (Homo sapiens) (P01375 whole entry, looked up): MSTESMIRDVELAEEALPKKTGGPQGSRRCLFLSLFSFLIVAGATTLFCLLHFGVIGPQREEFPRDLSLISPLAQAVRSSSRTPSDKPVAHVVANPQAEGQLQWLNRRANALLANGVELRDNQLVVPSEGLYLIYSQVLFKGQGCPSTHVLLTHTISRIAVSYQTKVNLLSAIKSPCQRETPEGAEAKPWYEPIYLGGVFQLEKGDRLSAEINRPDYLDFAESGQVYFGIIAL

On to `CC(C)Oc1cccc(NC(=O)c2ccccc2C(F)(F)F)c1`, for which the outcome is “inactive” in assay [1]; “inactive” in assay [2]; “inactive” in assay [3]; “inactive” in assay [4]; “inactive” in the assay with CD40, CD40 (gene 958) [5]; “inactive” in [6]. Moreover, the outcome in assay [7], in [9], in assay [10], in assay [11], in [12] and in [13] was inactive. Also, the outcome in assay [14] was “inactive”; in assay [15], “inactive”; in the assay with CD40, CD40 (gene 958) [16], “inactive”; in [17] it was “inactive”; in [18], “inactive”. Further, the AC50 in assay [8] is 16.7 µM (active).

As for `O=C(Nc1ccccc1-c1ccc(Cl)cc1)c1cccnc1Cl`, the outcome in assay [1] was “inactive”; in assay [3], “inactive”; in [4], “inactive”; with CD40, CD40 (gene 958) [5], “inactive”; in [6], “inactive”; in assay [7] it was “inactive”. In addition, the outcome in assay [8], in assay [9], in assay [10], in assay [11], in [12] and in [13] was inactive. Moreover, the outcome in [14] was “inactive”; in assay [15], “inactive”; with CD38, CD38 (gene 952) it was “inactive”; with CD40, CD40 (gene 958) [16] it was “inactive”; with CD69, CD69 (gene 969), “inactive”; in assay [17] it was “inactive”. Also, the outcome in [18] was inactive. Also, the AC50 in assay [2] was 0.843 µM (active).

In the case of `O=P(O)(O)CCCl`, the outcome in assay [1] is “inactive”; in assay [2], “inactive”; in assay [3] it was “inactive”; in assay [4], “inactive”; with CD40, CD40 (gene 958) [5], “inactive”; in assay [6] it was “inactive”. Moreover, the outcome in [7], in [8], in [9], in [10], in [11] and in assay [12] was inactive. Moreover, the outcome is “inactive” in [13]; “inactive” in [14]; “inactive” in [15]; “inactive” with CD38, CD38 (gene 952); “inactive” with CD40, CD40 (gene 958) [16]; “inactive” in the assay with CD69, CD69 (gene 969). The outcome in assay [17] and in [18] was inactive.
